Experimental data taken from the supplement of paper PMC8975748.
Counter-ions that a name gives are not always drawn. ± gives the standard deviation of the averaged measurements.

Tests used:
[1] = test system: Saccharomyces cerevisiae BY4741 SeMeCo community; assay: mean cell size (pixel area) (pixels); higher = larger cells; conditions: 10 µM; 24 h; SM minimal medium
In short: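 Yeast cells were fixed with paraformaldehyde, imaged by automated confocal microscopy and analysed in Harmony to obtain mean cell pixel area per well. They came from a four-plasmid fluorescent Saccharomyces cerevisiae BY4741 community, each plasmid complementing one auxotrophy and carrying a fluorescent marker. Before imaging, 70 µl of culture at OD600 = 0.3 was incubated for 24 h in SM medium in 384-well plates predosed acoustically with drug (final 10 µM). Values are means of 3 replicates. Same SeMeCo high-content imaging drug screen: Selleck FDA-approved drugs at 10 µM, 24 h in SM medium, 384-well plates, 3 replicates.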

[2] = test system: Saccharomyces cerevisiae BY4741 SeMeCo community; assay: z-score of prototroph abundance vs DMSO median; higher = larger share of this subpopulation than in DMSO controls; conditions: 10 µM; 24 h; SM minimal medium; subpopulation (auxotrophy): Prototroph
In short: (§1)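 Four plasmids, each restoring a single auxotrophy and encoding a distinct fluorescent protein, were carried by a Saccharomyces cerevisiae BY4741 community. After overnight growth to OD600 1.0 and dilution to 0.3, 70 µl per well was grown for 24 h in minimal SM medium on 384-well plates acoustically predosed with library drugs at 10 µM final. Following paraformaldehyde fixation, automated confocal microscopy was used, with single-auxotroph fluorescent strains defining thresholds and autofluorescence correction. Subpopulation abundance was then scored as a z-score against the vehicle-well median.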

[3] = test system: Saccharomyces cerevisiae BY4741 SeMeCo community; assay: z-score of subpopulation abundance vs DMSO median, subpopulation auxotrophic for M; higher = larger share of this subpopulation than in DMSO controls; conditions: 10 µM; 24 h; SM minimal medium; subpopulation (auxotrophy): M
In short: as §1

[4] = test system: Saccharomyces cerevisiae BY4741 SeMeCo community; assay: z-score of subpopulation abundance vs DMSO median, subpopulation auxotrophic for L; higher = larger share of this subpopulation than in DMSO controls; conditions: 10 µM; 24 h; SM minimal medium; subpopulation (auxotrophy): L
In short: as §1

[5] = test system: Saccharomyces cerevisiae BY4741 SeMeCo community; assay: z-score of subpopulation abundance vs DMSO median, subpopulation auxotrophic for U; higher = larger share of this subpopulation than in DMSO controls; conditions: 10 µM; 24 h; SM minimal medium; subpopulation (auxotrophy): U
In short: as §1

[6] = test system: Saccharomyces cerevisiae BY4741 SeMeCo community; assay: z-score of subpopulation abundance vs DMSO median, subpopulation auxotrophic for H; higher = larger share of this subpopulation than in DMSO controls; conditions: 10 µM; 24 h; SM minimal medium; subpopulation (auxotrophy): H
In short: as §1

[7] = test system: Saccharomyces cerevisiae BY4741 SeMeCo community; assay: z-score of subpopulation abundance vs DMSO median, subpopulation auxotrophic for LU; higher = larger share of this subpopulation than in DMSO controls; conditions: 10 µM; 24 h; SM minimal medium; subpopulation (auxotrophy): LU
In short: as §1

[8] = test system: Saccharomyces cerevisiae BY4741 SeMeCo community; assay: z-score of subpopulation abundance vs DMSO median, subpopulation auxotrophic for LM; higher = larger share of this subpopulation than in DMSO controls; conditions: 10 µM; 24 h; SM minimal medium; subpopulation (auxotrophy): LM
In short: as §1

[9] = test system: Saccharomyces cerevisiae BY4741 SeMeCo community; assay: z-score of subpopulation abundance vs DMSO median, subpopulation auxotrophic for HM; higher = larger share of this subpopulation than in DMSO controls; conditions: 10 µM; 24 h; SM minimal medium; subpopulation (auxotrophy): HM
In short: as §1

[10] = test system: Saccharomyces cerevisiae BY4741 SeMeCo community; assay: z-score of subpopulation abundance vs DMSO median, subpopulation auxotrophic for HU; higher = larger share of this subpopulation than in DMSO controls; conditions: 10 µM; 24 h; SM minimal medium; subpopulation (auxotrophy): HU
In short: as §1

[11] = test system: Saccharomyces cerevisiae BY4741 SeMeCo community; assay: z-score of subpopulation abundance vs DMSO median, subpopulation auxotrophic for HLM; higher = larger share of this subpopulation than in DMSO controls; conditions: 10 µM; 24 h; SM minimal medium; subpopulation (auxotrophy): HLM
In short: as §1

[12] = test system: Saccharomyces cerevisiae BY4741 SeMeCo community; assay: z-score of subpopulation abundance vs DMSO median, subpopulation auxotrophic for HUM; higher = larger share of this subpopulation than in DMSO controls; conditions: 10 µM; 24 h; SM minimal medium; subpopulation (auxotrophy): HUM
In short: as §1

[13] = test system: Saccharomyces cerevisiae BY4741 SeMeCo community; assay: z-score of subpopulation abundance vs DMSO median, subpopulation auxotrophic for HLUM; higher = larger share of this subpopulation than in DMSO controls; conditions: 10 µM; 24 h; SM minimal medium; subpopulation (auxotrophy): HLUM
In short: as §1

[14] = test system: Saccharomyces cerevisiae BY4741 SeMeCo community; assay: z-score of subpopulation abundance vs DMSO median, subpopulation auxotrophic for UM; higher = larger share of this subpopulation than in DMSO controls; conditions: 10 µM; 24 h; SM minimal medium; subpopulation (auxotrophy): UM
In short: as §1

[15] = test system: Saccharomyces cerevisiae BY4741 SeMeCo community; assay: z-score of subpopulation abundance vs DMSO median, subpopulation auxotrophic for HLU; higher = larger share of this subpopulation than in DMSO controls; conditions: 10 µM; 24 h; SM minimal medium; subpopulation (auxotrophy): HLU
In short: as §1

[16] = test system: Saccharomyces cerevisiae BY4741 SeMeCo community; assay: z-score of subpopulation abundance vs DMSO median, subpopulation auxotrophic for LUM; higher = larger share of this subpopulation than in DMSO controls; conditions: 10 µM; 24 h; SM minimal medium; subpopulation (auxotrophy): LUM
In short: as §1

[17] = test system: Saccharomyces cerevisiae BY4741 SeMeCo community; assay: z-score of subpopulation abundance vs DMSO median, subpopulation auxotrophic for HL; higher = larger share of this subpopulation than in DMSO controls; conditions: 10 µM; 24 h; SM minimal medium; subpopulation (auxotrophy): HL
In short: as §1

CO/N=C(\C(=O)N[C@@H]1C(=O)N2C(C(=O)O)=C(Cn3ccc(=N)n3CCO)CS[C@H]12)c1csc(N)n1 [Cefoselis Sulfate]
mean cell size [1]: 12.3 ± 0.24 | z-score of prototroph abundance [2]: 0.34 | z-score of subpopulation abundance [3]: 1.45 | z-score of subpopulation abundance [4]: -1.67 | z-score of subpopulation abundance [5]: 0.03 | z-score of subpopulation abundance [6]: -1.31 | z-score of subpopulation abundance [7]: -0.98 | z-score of subpopulation abundance [8]: -0.08 | z-score of subpopulation abundance [9]: -0.32 | z-score of subpopulation abundance [10]: -0.72 | z-score of subpopulation abundance [11]: -1.24 | z-score of subpopulation abundance [12]: 0.02 | z-score of subpopulation abundance [13]: -0.64

OB1OCc2cc(F)ccc21 [Tavaborole (AN-2690)]
mean cell size [1]: 14 ± 0.24 | z-score of prototroph abundance [2]: -16.4 | z-score of subpopulation abundance [4]: 0.22 | z-score of subpopulation abundance [5]: -3.62 | z-score of subpopulation abundance [6]: 14.2 | z-score of subpopulation abundance [8]: 6.17 | z-score of subpopulation abundance [9]: 27.5 | z-score of subpopulation abundance [10]: 5.21 | z-score of subpopulation abundance [14]: 7.1 | z-score of subpopulation abundance [15]: 23.2 | z-score of subpopulation abundance [11]: 98 | z-score of subpopulation abundance [12]: 16.9 | z-score of subpopulation abundance [16]: 16.4 | z-score of subpopulation abundance [13]: 47.7

COc1ccccc1N1CCN(CCCNc2cc(=O)n(C)c(=O)n2C)CC1 [Urapidil HCl]
mean cell size [1]: 12.49 ± 0.088 | z-score of prototroph abundance [2]: -0.23 | z-score of subpopulation abundance [3]: -0.32 | z-score of subpopulation abundance [4]: -1 | z-score of subpopulation abundance [5]: 1.09 | z-score of subpopulation abundance [6]: -0.78 | z-score of subpopulation abundance [7]: 0.29 | z-score of subpopulation abundance [8]: -0.25 | z-score of subpopulation abundance [9]: -0.81 | z-score of subpopulation abundance [10]: 0.01 | z-score of subpopulation abundance [17]: -0.53 | z-score of subpopulation abundance [11]: -0.67 | z-score of subpopulation abundance [12]: -0.59 | z-score of subpopulation abundance [16]: -0.71 | z-score of subpopulation abundance [13]: -0.28

CN1[C@@H](CC(=O)c2ccccc2)CCC[C@H]1C[C@H](O)c1ccccc1 [Lobeline hydrochloride]
z-score of prototroph abundance [2]: 0.02 | z-score of subpopulation abundance [4]: -0.58 | z-score of subpopulation abundance [5]: 0.36 | z-score of subpopulation abundance [6]: -0.65 | z-score of subpopulation abundance [8]: -0.29 | z-score of subpopulation abundance [9]: 0.17 | z-score of subpopulation abundance [10]: -0.75 | z-score of subpopulation abundance [14]: 0.92 | z-score of subpopulation abundance [15]: -0.94 | z-score of subpopulation abundance [12]: 0.22 | z-score of subpopulation abundance [16]: -0.75 | z-score of subpopulation abundance [13]: 0.01

CCCCCOc1ccc(-c2ccc(-c3ccc(C(=O)N[C@H]4C[C@@H](O)[C@@H](O)NC(=O)[C@@H]5[C@@H](O)[C@@H](C)CN5C(=O)[C@H]([C@@H](C)O)NC(=O)[C@H]([C@H](O)[C@@H](O)c5ccc(O)cc5)NC(=O)[C@@H]5C[C@@H](O)CN5C(=O)[C@H]([C@@H](C)O)NC4=O)cc3)cc2)cc1
mean cell size [1]: 12.6 ± 0.25 | z-score of subpopulation abundance [3]: -11.7 | z-score of subpopulation abundance [4]: 4.48 | z-score of subpopulation abundance [6]: 25 | z-score of subpopulation abundance [7]: 5.21 | z-score of subpopulation abundance [8]: 1.2 | z-score of subpopulation abundance [9]: 0.97 | z-score of subpopulation abundance [10]: 17.2 | z-score of subpopulation abundance [17]: 31.2 | z-score of subpopulation abundance [11]: 42 | z-score of subpopulation abundance [12]: 25.3 | z-score of subpopulation abundance [13]: 76

CCCCCCCCCC(=O)NC1C(Oc2c3cc4cc2Oc2ccc(cc2Cl)C(OC2OC(CO)C(O)C(O)C2NC(C)=O)C2NC(=O)C(NC(=O)C4NC(=O)C4NC(=O)C(Cc5ccc(c(Cl)c5)O3)NC(=O)C(N)c3ccc(O)c(c3)Oc3cc(O)cc4c3)c3ccc(O)c(c3)-c3c(OC4OC(CO)C(O)C(O)C4O)cc(O)cc3C(C(=O)O)NC2=O)OC(CO)C(O)C1O (stereo unspecified) [Teicoplanin]
z-score of subpopulation abundance [5]: -0.01 | z-score of subpopulation abundance [6]: 0.94 | z-score of subpopulation abundance [7]: 0.07 | z-score of subpopulation abundance [8]: 0.75 | z-score of subpopulation abundance [10]: 0.39 | z-score of subpopulation abundance [14]: 0.78 | z-score of subpopulation abundance [17]: 1.01 | z-score of subpopulation abundance [15]: -0.15 | z-score of subpopulation abundance [11]: -0.07 | z-score of subpopulation abundance [12]: 1.19 | z-score of subpopulation abundance [13]: -0.79

CCC(C)(C)c1ccc(CC(C)CN2C[C@@H](C)O[C@@H](C)C2)cc1 (stereo partly specified) [Amorolfine HCl]
mean cell size [1]: 12 ± 0.35 | z-score of prototroph abundance [2]: -9.52 | z-score of subpopulation abundance [3]: 9.64 | z-score of subpopulation abundance [4]: -4.45 | z-score of subpopulation abundance [5]: 1.83 | z-score of subpopulation abundance [6]: 8.59 | z-score of subpopulation abundance [7]: -0.63 | z-score of subpopulation abundance [8]: -0.63 | z-score of subpopulation abundance [9]: 8.92 | z-score of subpopulation abundance [10]: 5.04 | z-score of subpopulation abundance [14]: 10 | z-score of subpopulation abundance [17]: 1.91 | z-score of subpopulation abundance [11]: 10.3 | z-score of subpopulation abundance [12]: 6 | z-score of subpopulation abundance [16]: 3.94 | z-score of subpopulation abundance [13]: 5.77

CCc1cccc2c3c([nH]c12)C(CC)(CC(=O)O)OCC3 (stereo unspecified) [Etodolac]
mean cell size [1]: 12.5 ± 0.19 | z-score of prototroph abundance [2]: 1.07 | z-score of subpopulation abundance [5]: 0.62 | z-score of subpopulation abundance [6]: -0.66 | z-score of subpopulation abundance [7]: 0.31 | z-score of subpopulation abundance [8]: 0.26 | z-score of subpopulation abundance [9]: -0.61 | z-score of subpopulation abundance [10]: -0.8 | z-score of subpopulation abundance [14]: -0.43 | z-score of subpopulation abundance [17]: -0.44 | z-score of subpopulation abundance [15]: -0.48 | z-score of subpopulation abundance [12]: -0.52 | z-score of subpopulation abundance [16]: -0.9
